Laboratory results reported in PubChem BioAssay (NCATS).
Records with an inconclusive call do not appear. Active and inactive are the calls of the source. The call rests on the fitted dose curve; in most records, active means well fitted inhibition curve with a large enough effect; inconclusive means small, poorly fitted or top-dose-only effect; inactive means flat fitted curve, though single readings scatter.

What follows are molecules tested against Tyrosyl-DNA phosphodiesterase 1 (Homo sapiens) (UniProt Q9NUW8) (assay: Confirmation Assay for Inhibitors of Tyrosyl-DNA Phosphodiesterase (TDP1) (AID 489007; further: nearly all actives have a fitted effect of over 40% in size)). Details: recombinant human TDP1 enzymatic activity, dose-response.
Tyrosyl-DNA phosphodiesterase 1 (Homo sapiens), sequence (Q9NUW8 whole entry, looked up): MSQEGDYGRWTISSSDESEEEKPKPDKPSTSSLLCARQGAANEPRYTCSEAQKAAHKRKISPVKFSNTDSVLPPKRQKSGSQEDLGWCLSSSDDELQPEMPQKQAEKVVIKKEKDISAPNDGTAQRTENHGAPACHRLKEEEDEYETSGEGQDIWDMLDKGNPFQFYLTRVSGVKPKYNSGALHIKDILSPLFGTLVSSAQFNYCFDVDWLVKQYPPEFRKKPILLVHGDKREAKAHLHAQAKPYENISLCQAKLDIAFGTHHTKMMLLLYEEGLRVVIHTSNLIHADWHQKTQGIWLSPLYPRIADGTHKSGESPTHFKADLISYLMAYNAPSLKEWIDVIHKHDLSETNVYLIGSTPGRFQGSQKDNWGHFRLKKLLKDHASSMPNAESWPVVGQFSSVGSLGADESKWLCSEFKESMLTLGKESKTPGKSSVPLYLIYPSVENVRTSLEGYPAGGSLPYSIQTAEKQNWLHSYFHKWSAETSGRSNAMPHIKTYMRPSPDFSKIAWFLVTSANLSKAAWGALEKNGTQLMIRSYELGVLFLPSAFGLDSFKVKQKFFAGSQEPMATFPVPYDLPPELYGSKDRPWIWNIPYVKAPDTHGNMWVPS
Method in brief: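 Loss of AlphaScreen signal reports Tdp1 cleavage of a dual-labelled DNA substrate. Conditions: 1 nM E. coli-derived enzyme, 15 nM substrate, 15 min compound preincubation, 5 min reaction, 10 min bead incubation, all at room temperature.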
Potency means the concentration at half of the fitted maximal effect.

Structure (SMILES)	Potency
O=C(COc1ccc2oc(-c3ccco3)cc(=O)c2c1)N1CCCCC1	79.4 µM (active)
Cc1c(C(=O)O)sc2nc3n(c(=O)c12)CCC3	6.31 µM (active)
CCOC(=O)c1sc(NC(=O)C2CC=CCC2C(=O)O)nc1C (stereo not given)	39.8 µM (active)
CCCn1c(SCC(=O)NC(=O)NCc2ccco2)n[nH]c1=O	25.1 µM (active)
COc1ccc2cc(C(=O)Nc3ccccc3)sc(=O)c2c1OC	56.2 µM (active)
O=C1CC(=O)N(Cc2ccco2)C(=S)N1	15.8 µM (active)
CN(C)c1nc(-c2ccccc2)c2cnn(Cc3ccccc3)c2n1	63.1 µM (active)
O=c1cc(CCl)nc2sc3ccccc3n12	14.1 µM (active)
COc1ccc(S(=O)(=O)NCc2cccs2)cc1	112 µM (active)
Nc1nonc1-c1nc2ccccc2n1CC(=O)N/N=C/c1ccc(-c2cccc(C(=O)O)c2)o1	14.1 µM (active)
CN(C)/C=C/C=C1C(=O)CCCC1=O	89.1 µM (active)
Cc1ccc(-c2nc3c(c(SCC(=O)Nc4cccc(C(=O)O)c4)n2)Cc2cccc(C)c2O3)cc1	4.08 µM (active)
CC1=CCC(C(=O)O)C(C(=O)Nc2ccc(-c3nc4ccc(C)cc4s3)cc2)C1 (stereo not given)	31.6 µM (active)
O=C(CSc1nnc(SCc2ccc(Cl)cc2)s1)N/N=C/c1c[nH]c2ccccc12	5.01 µM (active)
O=C(O)c1cc(-c2ccc(/C=N/N3C(=O)C4C5C=CC(C6CC56)C4C3=O)o2)ccc1Cl (stereo not given)	31.6 µM (active)
CCN(c1ccccc1)S(=O)(=O)c1cc(C(=O)O)ccc1C	12.6 µM (active)
NC(=O)c1oc2ccccc2c1NC(=O)c1nc2ccccc2s1	15.8 µM (active)
Nc1ccc(Nc2ccccc2)c(S(=O)(=O)O)c1	7.94 µM (active)
O=C(/C=C/c1c(Cl)nc2ccccn12)N1CCN(c2ccc(F)cc2)CC1	35.5 µM (active)
COc1ccc2cc3cc(C(=O)NCc4cccs4)oc3nc2c1	25.1 µM (active)

Structure (SMILES)	Potency
CC(=O)c1ccc(NC(=O)c2noc3c2CCC3)cc1	50.1 µM (active)
Cc1ccc(CNC(=O)c2ccc(-n3cccc3)cc2)cc1	12.6 µM (active)
O=C1CN(C(=O)/C=C/c2ccco2)c2ccccc2N1	44.7 µM (active)
Cc1ccc(NC(=O)CN2C(=O)S/C(=C\c3cccn3-c3cccc(C(=O)O)c3)C2=O)c(C)c1	15.8 µM (active)
CC1(C)OC(=O)C(=Cc2ccc(-c3ccc(Cl)c(C(=O)O)c3)o2)C(=O)O1	14.1 µM (active)
Cc1nnc(NC(=O)CCSCCC(=O)Nc2nnc(C)s2)s1	15.8 µM (active)
O=C(CSc1nnc(SCc2ccccc2)s1)N/N=C/c1c[nH]c2ccccc12	4.47 µM (active)
CS(=O)(=O)C1=NSC2=NC(=O)/C(=C\c3cccn3-c3ccc(Cl)cc3)C(=N)N21	5.01 µM (active)
COc1ccc(-n2c(NC(=O)c3ccc(Br)o3)c(C#N)c3nc4ccccc4nc32)cc1	100 µM (active)
Cc1ccc(NC(=O)CN2C(=O)N/C(=C/c3cccn3-c3ccc(C(=O)O)cc3)C2=O)cc1	0.282 µM (active)
Fc1ccc(C2CC(c3cccs3)=NN2c2ccccc2)cc1 (stereo not given)	15.8 µM (active)
CC(=O)Nc1ccc2c(COC(=O)CC3Sc4ccccc4NC3=O)cc(=O)oc2c1 (stereo not given)	15.8 µM (active)
O=C(O)CNC(=O)CC1S/C(=N/N=C2/NC(=O)CS2)NC1=O (stereo not given)	89.1 µM (active)
O=c1c2nc(Br)n([C@@H]3O[C@@H]4CO[P@@](O)(=S)O[C@H]4[C@H]3O)c2nc2[nH]c(-c3ccccc3)cn12	12.6 µM (active)
Cc1ccc(CSc2nnc(SCC(=O)N/N=C/c3c[nH]c4ccccc34)s2)cc1	5.62 µM (active)
COc1ccc(CCN2C(=O)C3C4CC(C5C(C(N)=O)=NOC45)C3C2=O)cc1OC (stereo not given)	112 µM (active)
O=C(NN1C(=O)C2CC=C(Cl)CC2C1=O)c1ccncc1 (stereo not given)	31.6 µM (active)
Cc1ccccc1Nc1cccc2nonc12	100 µM (active)
O=C(O)C1C2C=CC(C2)C1C(=O)NCCc1ccncc1 (stereo not given)	100 µM (active)
CCCCCc1nnc(NC(=O)Cc2cccs2)s1	25.1 µM (active)
